# Results as given in PubChem BioAssay (NCATS).
# Unmarked numbers belong to inactive results. Results filed as inconclusive are left out. Activity calls are given as the source filed them. Rule as the data show it, unless noted: active = potency below about 10 µM; inactive = the rest.
# Target: Lysosomal acid glucosylceramidase (Homo sapiens) (UniProt P04062)
# Assay: Glucocerebrosidase-p2 (AID 348); also: potency is read from the fitted curve at half-maximal effect
# Details: purified GBA, blue fluorogenic substrate, 40 min
# Summary of the method: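 Compounds titrated from 0.6 nM upwards against 0.2 nM enzyme in pH 5.9 citric acid/KH2PO4, taurocholate, tween-20; blue fluorogenic substrate 80 uM, 40 min room temperature, stopped and read Ex 365/Em 440 for AC50.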
# Chain of Lysosomal acid glucosylceramidase (Homo sapiens) (P04062 whole entry, looked up): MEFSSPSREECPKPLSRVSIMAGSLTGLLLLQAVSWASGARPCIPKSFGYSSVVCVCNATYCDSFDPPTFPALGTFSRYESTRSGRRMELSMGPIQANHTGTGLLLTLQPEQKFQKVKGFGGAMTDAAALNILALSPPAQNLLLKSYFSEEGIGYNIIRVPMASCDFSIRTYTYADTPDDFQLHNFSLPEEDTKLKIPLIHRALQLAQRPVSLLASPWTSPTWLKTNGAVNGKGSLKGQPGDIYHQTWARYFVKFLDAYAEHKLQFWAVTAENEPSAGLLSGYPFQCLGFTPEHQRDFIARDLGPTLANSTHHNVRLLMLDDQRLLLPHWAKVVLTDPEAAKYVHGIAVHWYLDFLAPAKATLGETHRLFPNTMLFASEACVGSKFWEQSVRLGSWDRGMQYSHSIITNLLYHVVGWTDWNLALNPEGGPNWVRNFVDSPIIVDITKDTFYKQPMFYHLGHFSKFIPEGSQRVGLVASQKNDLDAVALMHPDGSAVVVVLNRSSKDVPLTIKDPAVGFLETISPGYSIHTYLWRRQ
row,SMILES,Potency
1,COCCNc1ncnc2ccc(-c3ccccc3OC)cc12,> 11.4 µM
2,O=c1c(-c2cccc(F)c2)nc2cncnc2n1Cc1ccc(F)cc1,> 11.4 µM
3,CS(=O)(=O)Nc1cccc(-c2nc(Nc3ccncc3)c3ccccc3n2)c1,7.2 µM (active)
4,O=c1c(CCc2ccccc2)nc2cnc(N3CCNCC3)nc2n1Cc1cccs1,> 11.4 µM
5,COc1ccc(Oc2ncc3nc(-c4ccc(F)cc4)c(=O)n(C[C@H]4CCCO4)c3n2)cc1,> 11.4 µM
6,COCCn1c(=O)c(CCc2ccccc2)nc2cnc(Oc3ccccc3)nc21,> 11.4 µM
7,CN(C)c1ncc2nc(-c3ccccc3)c(=O)n(C)c2n1,> 11.4 µM
8,COc1ncc2nc(-c3ccccc3)c(=O)n(CCc3ccccc3)c2n1,> 11.4 µM
9,CN(C)c1ccc(-c2cncnc2NCCN2CCOCC2)cc1,> 11.4 µM
10,COc1ccc(-c2nc3cnc(N4CCN(C)CC4)nc3n(CCc3ccccc3)c2=O)cc1,> 11.4 µM
11,COc1ccccc1CNc1cc(-c2cccnc2)ncn1,> 11.4 µM
12,CCNc1ncc2nc(CCc3ccccc3)c(=O)n(Cc3cccc(OC)c3)c2n1,> 11.4 µM
13,CN(Cc1ccco1)c1ncnc2ccc(-c3cccc(NS(C)(=O)=O)c3)cc12,> 11.4 µM
14,CN(C)c1nc(-c2cccc(C#N)c2)nc2ccccc12,> 11.4 µM
15,CN1CCN(c2ncnc3ccc(-c4cccc(C#N)c4)cc23)CC1,> 11.4 µM
16,COc1cccc(Nc2ncc3ncc(=O)n(Cc4ccc(F)cc4)c3n2)c1,> 11.4 µM
17,COc1ccccc1CNc1ccnc(-c2cccc(NS(C)(=O)=O)c2)n1,> 11.4 µM
18,COc1cccc(-c2ccc3ncnc(N4CCNCC4)c3c2)c1,> 11.4 µM
19,N#CCCn1c(=O)c(-c2ccc(Cl)cc2)nc2cnc(N3CCOCC3)nc21,> 11.4 µM

row,SMILES,Potency
1,CCNc1ncc2nc(-c3ccc(OC)cc3)c(=O)n(C)c2n1,> 11.4 µM
2,O=c1c(CCc2ccccc2)nc2cnc(Nc3ccccc3)nc2n1C[C@H]1CCCO1,> 11.4 µM
3,COc1ccccc1CNc1ccnc(-c2cccnc2)n1,> 11.4 µM
4,CN(C)c1ncnc2ccc(-c3cccc(NS(C)(=O)=O)c3)cc12,> 11.4 µM
5,CN1CCN(c2ncnc3ccc(-c4ccccc4C(F)(F)F)cc23)CC1,> 11.4 µM
6,COc1ccc2[nH]cc(CCNc3ncncc3-c3ccccc3OC)c2c1,> 11.4 µM
7,COCCn1c(=O)c(-c2ccccc2)nc2cnc(Oc3cccc(Cl)c3)nc21,> 11.4 µM
8,Cc1cnc(CNc2ncnc3ccc(-c4ccc(N(C)C)cc4)cc23)cn1,> 11.4 µM
9,COc1ccc(Oc2ncc3nc(-c4cc(F)cc(F)c4)c(=O)n(C4CC4)c3n2)cc1,> 11.4 µM
10,COc1ccccc1-c1ccc2ncnc(N3CCNCC3)c2c1,> 11.4 µM
11,O=c1c(CCc2ccccc2)nc2cnc(Oc3ccccc3)nc2n1C1CC1,> 11.4 µM
12,Cn1c(=O)c(-c2ccc(Cl)cc2)nc2cncnc21,> 11.4 µM
13,COc1ccccc1-c1nccc(NCc2cccs2)n1,> 2.29 µM
14,COc1ccc2[nH]cc(CCNc3cc(-c4cccc(C#N)c4)ncn3)c2c1,> 11.4 µM
15,CN(C)c1ncc2nc(CCc3ccccc3)c(=O)n(CCC#N)c2n1,> 11.4 µM
16,COc1ccccc1-c1ccc2ncnc(N3CCOCC3)c2c1,> 11.4 µM
17,COc1ccccc1CNc1cc(-c2ccccc2CN(C)C)ncn1,> 11.4 µM
18,Cc1cnc(CNc2ncnc3ccc(-c4ccccc4C)cc23)cn1,> 11.4 µM

# Test system: not listed separately
# Assay: AP1 Signaling Pathway (AID 357; active = well fitted curve in either direction with a large enough effect, not every such curve was filed as active; also: % is scaled to controls: 0 for no effect and ±100 for the full control effect)
# Details: ME-180 (cervical carcinoma) AP-1-bla reporter, EGF-induced, beta-lactamase ratio, 5 h; at 7.69 µM (top of the series) unless noted
# Summary of the method: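 AP-1-bla ME-180 cells with beta-lactamase reporter under AP-1 response element, stimulated with EC50 EGF; compounds titrated, 5 hours at 37 degrees Celsius. CCF4 read at 460/530 nm ratio; positive and negative modulators judged by AC50.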
row,SMILES,"activity change, negative = inhibition"
1,COCCNc1ncnc2ccc(-c3ccccc3OC)cc12,-6.49%
2,O=c1c(-c2cccc(F)c2)nc2cncnc2n1Cc1ccc(F)cc1,-9.74%
3,CS(=O)(=O)Nc1cccc(-c2nc(Nc3ccncc3)c3ccccc3n2)c1,-17.9%
4,O=c1c(CCc2ccccc2)nc2cnc(N3CCNCC3)nc2n1Cc1cccs1,7.64%
5,COc1ccccc1-c1nc(Nc2ccncc2)c2ccccc2n1,-6.27%
6,COc1ccc(Oc2ncc3nc(-c4ccc(F)cc4)c(=O)n(C[C@H]4CCCO4)c3n2)cc1,-23.4%
7,COCCn1c(=O)c(CCc2ccccc2)nc2cnc(Oc3ccccc3)nc21,-27.4%
8,COc1ncc2nc(-c3ccccc3)c(=O)n(CCc3ccccc3)c2n1,-6.17%
9,COc1ccccc1CNc1cc(-c2cccnc2)ncn1,-4.39%
10,CCNc1ncc2nc(CCc3ccccc3)c(=O)n(Cc3cccc(OC)c3)c2n1,16.5%
11,CN(C)c1nc(-c2cccc(C#N)c2)nc2ccccc12,2.42%
12,CN1CCN(c2ncnc3ccc(-c4cccc(C#N)c4)cc23)CC1,-0.311%
13,COc1cccc(Nc2ncc3ncc(=O)n(Cc4ccc(F)cc4)c3n2)c1,-28.1%
14,COc1ccccc1CNc1ccnc(-c2cccc(NS(C)(=O)=O)c2)n1,-17.8%
15,COc1cccc(-c2ccc3ncnc(N4CCNCC4)c3c2)c1,1.7%
16,N#CCCn1c(=O)c(-c2ccc(Cl)cc2)nc2cnc(N3CCOCC3)nc21,0.155%

row,SMILES,"activity change, negative = inhibition"
1,CCNc1ncc2nc(-c3ccc(OC)cc3)c(=O)n(C)c2n1,22.4%
2,O=c1c(CCc2ccccc2)nc2cnc(Nc3ccccc3)nc2n1C[C@H]1CCCO1,16.4%
3,CN(C)c1ccc(-c2cc(N(C)Cc3ccco3)ncn2)cc1,-23.1%
4,COc1ccccc1CNc1ccnc(-c2cccnc2)n1,-7.12%
5,CN(C)c1ncnc2ccc(-c3cccc(NS(C)(=O)=O)c3)cc12,-26.5%
6,COc1ccc2[nH]cc(CCNc3ncncc3-c3ccccc3OC)c2c1,-16.8%
7,COc1ccc(Oc2ncc3nc(-c4cc(F)cc(F)c4)c(=O)n(C4CC4)c3n2)cc1,-9.27%
8,COc1ccccc1-c1ccc2ncnc(N3CCNCC3)c2c1,4.97%
9,O=c1c(CCc2ccccc2)nc2cnc(Oc3ccccc3)nc2n1C1CC1,-15.6%
10,Cn1c(=O)c(-c2ccc(Cl)cc2)nc2cncnc21,-6.64%
11,COc1ccccc1-c1nccc(NCc2cccs2)n1,15.8%
12,CCNc1ncc2nc(CCc3ccccc3)c(=O)n(CCC#N)c2n1,-12.2%
13,COc1ccc2[nH]cc(CCNc3cc(-c4cccc(C#N)c4)ncn3)c2c1,-15.9%
14,CN(C)c1ncc2nc(CCc3ccccc3)c(=O)n(CCC#N)c2n1,-11%
15,COc1ccccc1CNc1cc(-c2ccccc2CN(C)C)ncn1,4.71%
16,Cc1cnc(CNc2ncnc3ccc(-c4ccccc4C)cc23)cn1,-14.7%
